Our source for the binding signal values is paper PMC8384837, “Expanding the binding specificity for RNA recognition by a PUF domain”.

Residue numbers refer to the chain shown, from its start.

What all share (assay): yeast three-hybrid, YBZ-1, SC-Leu-His + 0.5 mM 3-AT, 4 days
Holding throughout (conditions): tags: N-Gal4 AD-HA kept; label: inside an RPR1-promoter hybrid RNA with tandem MS2 sites; ssRNA

One experiment concerns the target PUM1 PUF domain R5-NSV (Homo sapiens, UniProt Q14671 828-1176, C1007N;R1008S;Q1011V). In a few lines: (§1)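 A centromeric plasmid in strain YBZ-1 co-expressed Pumilio-1 PUF domain libraries, randomized at the three base-contacting residues of each repeat, with matching RNA elements; the strain carries a LexA–MS2 coat fusion and a HIS3 reporter. After four days on SC-Leu (input) or SC-Leu-His + 0.5 mM 3-AT (selection), the repeat regions were PCR-amplified and Illumina-sequenced. The interaction score is the log change in variant frequency from input to selection, using log2 and a pseudocount of 1 where absent.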

A further experiment deals with PUM1 PUF domain R5-KLE (Homo sapiens, UniProt Q14671 828-1176, C1007K;R1008L;Q1011E). Put shortly:
as §1

For another experiment, the target named is PUM1 PUF domain R3-RAT (Homo sapiens, UniProt Q14671 828-1176, C935R;R936A;Q939T). In a few lines: as §1
The target in another experiment is PUM1 PUF domain R3-MRY (Homo sapiens, UniProt Q14671 828-1176, C935M;Q939Y). In a few lines: as §1
The next experiment deals with PUM1 PUF domain R3-RRA (Homo sapiens, UniProt Q14671 828-1176, C935R;Q939A). Put shortly:
as §1

Another experiment has as its target PUM1 PUF domain R1-GYR (Homo sapiens, UniProt Q14671 828-1176, S863G;R864Y;Q867R). Put shortly: as §1
A further experiment addresses PUM1 PUF domain R1-KTS (Homo sapiens, UniProt Q14671 828-1176, S863K;R864T;Q867S). Put shortly: as §1
The target of the next experiment is PUM1 PUF domain R5-RRH (Homo sapiens, UniProt Q14671 828-1176, C1007R;Q1011H). In a few lines:
as §1

For a further experiment, the target named is PUM1 PUF domain R3-QCD (Homo sapiens, UniProt Q14671 828-1176, C935Q;R936C;Q939D). In a few lines:
as §1

The next experiment has as its target PUM1 PUF domain R3-APD (Homo sapiens, UniProt Q14671 828-1176, C935A;R936P;Q939D). In a few lines:
as §1

The next experiment has as its target PUM1 PUF domain R3-IWD (Homo sapiens, UniProt Q14671 828-1176, C935I;R936W;Q939D). In a few lines:
as §1

For the next experiment, the target named is PUM1 PUF domain R5-DCR (Homo sapiens, UniProt Q14671 828-1176, C1007D;R1008C;Q1011R). In a few lines:
as §1

In a further experiment the target is PUM1 PUF domain R4-APC (Homo sapiens, UniProt Q14671 828-1176, N971A;H972P;Q975C). In a few lines: as §1
The target of another experiment is PUM1 PUF domain R8-SHR (Homo sapiens, UniProt Q14671 828-1176, N1122S;Y1123H;Q1126R). Put shortly:
as §1

For another experiment, the target named is PUM1 PUF domain R8-RWW (Homo sapiens, UniProt Q14671 828-1176, N1122R;Y1123W;Q1126W). Put shortly: as §1
A further experiment addresses PUM1 PUF domain R8-QFC (Homo sapiens, UniProt Q14671 828-1176, N1122Q;Y1123F;Q1126C). In a few lines:
as §1

The target in the next experiment is T1, PUM1 PUF domain R6-CFF (Homo sapiens, UniProt Q14671 828-1176, N1043C;Y1044F;Q1047F).
T1 sequence: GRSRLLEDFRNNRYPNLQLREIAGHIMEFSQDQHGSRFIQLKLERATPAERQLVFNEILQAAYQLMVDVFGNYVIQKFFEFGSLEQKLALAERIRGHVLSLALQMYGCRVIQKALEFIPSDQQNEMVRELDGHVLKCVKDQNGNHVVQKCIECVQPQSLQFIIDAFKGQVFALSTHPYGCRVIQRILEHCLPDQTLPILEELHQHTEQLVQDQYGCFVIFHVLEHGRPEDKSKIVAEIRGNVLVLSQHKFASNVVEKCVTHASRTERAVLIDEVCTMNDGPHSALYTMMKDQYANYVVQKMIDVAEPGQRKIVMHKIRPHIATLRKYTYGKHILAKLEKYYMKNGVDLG
Put shortly: as §1

A further experiment concerns the target PUM1 PUF domain R2-NFP (Homo sapiens, UniProt Q14671 828-1176, Y900F;Q903P). Put shortly:
as §1

The target of a further experiment is PUM1 PUF domain R5-SRT (Homo sapiens, UniProt Q14671 828-1176, C1007S;Q1011T). In a few lines: as §1
In another experiment the target is T2, PUM1 PUF domain R6-NYW (Homo sapiens, UniProt Q14671 828-1176, Q1047W).
T2 sequence: T1 sequence with C216N, F217Y, F220W
In a few lines: as §1

Sequence of PUM1 PUF domain R5-RRH (Q14671 828-1176 C1007R/Q1011H): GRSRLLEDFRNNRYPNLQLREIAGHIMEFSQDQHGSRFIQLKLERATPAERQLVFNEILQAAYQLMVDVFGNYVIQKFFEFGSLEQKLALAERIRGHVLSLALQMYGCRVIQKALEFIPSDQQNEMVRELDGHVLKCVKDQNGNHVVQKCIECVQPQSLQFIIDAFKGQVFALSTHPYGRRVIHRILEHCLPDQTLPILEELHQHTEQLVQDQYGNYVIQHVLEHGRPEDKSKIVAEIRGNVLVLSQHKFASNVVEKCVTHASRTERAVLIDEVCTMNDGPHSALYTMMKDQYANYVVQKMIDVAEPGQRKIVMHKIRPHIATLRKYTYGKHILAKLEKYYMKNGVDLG
Sequence of PUM1 PUF domain R4-APC (Q14671 828-1176 N971A/H972P/Q975C): as the sequence (Q14671 828-1176 C1007R/Q1011H) above, with N144A, H145P, Q148C, R180C, H184Q counted along it
Sequence of PUM1 PUF domain R3-APD (Q14671 828-1176 C935A/R936P/Q939D): as the sequence (Q14671 828-1176 C1007R/Q1011H) above, with C108A, R109P, Q112D, R180C, H184Q counted along it
Sequence of PUM1 PUF domain R1-GYR (Q14671 828-1176 S863G/R864Y/Q867R): as the sequence (Q14671 828-1176 C1007R/Q1011H) above, with S36G, R37Y, Q40R, R180C, H184Q counted along it
Sequence of PUM1 PUF domain R8-RWW (Q14671 828-1176 N1122R/Y1123W/Q1126W): as the sequence (Q14671 828-1176 C1007R/Q1011H) above, with R180C, H184Q, N295R, Y296W, Q299W counted along it
Sequence of PUM1 PUF domain R3-MRY (Q14671 828-1176 C935M/Q939Y): as the sequence (Q14671 828-1176 C1007R/Q1011H) above, with C108M, Q112Y, R180C, H184Q counted along it
Sequence of PUM1 PUF domain R3-IWD (Q14671 828-1176 C935I/R936W/Q939D): as the sequence (Q14671 828-1176 C1007R/Q1011H) above, with C108I, R109W, Q112D, R180C, H184Q counted along it
Sequence of PUM1 PUF domain R3-RRA (Q14671 828-1176 C935R/Q939A): as the sequence (Q14671 828-1176 C1007R/Q1011H) above, with C108R, Q112A, R180C, H184Q counted along it
Sequence of PUM1 PUF domain R8-QFC (Q14671 828-1176 N1122Q/Y1123F/Q1126C): as the sequence (Q14671 828-1176 C1007R/Q1011H) above, with R180C, H184Q, N295Q, Y296F, Q299C counted along it
Sequence of PUM1 PUF domain R3-QCD (Q14671 828-1176 C935Q/R936C/Q939D): as the sequence (Q14671 828-1176 C1007R/Q1011H) above, with C108Q, R109C, Q112D, R180C, H184Q counted along it

Regarding “GGCUAGAACUAGUGGAUCCCCCGGCGCCCGGCGGCUCGAGCCCGGGUAAGUGUUAAUAGUCUGCAUGCCGCCGGGCGCCAUGCCUGCAGGUCGACUCUAGAAAACAUG”, the values for the binding signal with PUM1 PUF domain R5-NSV and in the experiment with PUM1 PUF domain R5-KLE were 2.21 log2 enrichment (interaction score) and 2.51 log2 enrichment (interaction score), respectively.

On to “GGCUAGAACUAGUGGAUCCCCCGGCGCCCGGCGGCUCGAGCCCGGGUAAGUGUAAUUAGUCUGCAUGCCGCCGGGCGCCAUGCCUGCAGGUCGACUCUAGAAAACAUG”, for which the binding signal is 3.26 log2 enrichment (interaction score) with PUM1 PUF domain R3-RAT, 1.32 log2 enrichment (interaction score) with PUM1 PUF domain R3-MRY and 3.19 log2 enrichment (interaction score) with PUM1 PUF domain R3-RRA.

As for “GGCUAGAACUAGUGGAUCCCCCGGCGCCCGGCGGCUCGAGCCCGGGUAAGUGUAAAUUGUCUGCAUGCCGCCGGGCGCCAUGCCUGCAGGUCGACUCUAGAAAACAUG”, the binding signal with PUM1 PUF domain R1-GYR was 2.71 log2 enrichment (interaction score).

With “GGCUAGAACUAGUGGAUCCCCCGGCGCCCGGCGGCUCGAGCCCGGGUAAGUGUAAAUCGUCUGCAUGCCGCCGGGCGCCAUGCCUGCAGGUCGACUCUAGAAAACAUG”, the values for the binding signal with PUM1 PUF domain R1-KTS and with PUM1 PUF domain R1-GYR were 4.91 log2 enrichment (interaction score) and 4.99 log2 enrichment (interaction score), respectively.

As to “GGCUAGAACUAGUGGAUCCCCCGGCGCCCGGCGGCUCGAGCCCGGGUAAGUGUGAAUAGUCUGCAUGCCGCCGGGCGCCAUGCCUGCAGGUCGACUCUAGAAAACAUG”, the values for the binding signal in the experiment with PUM1 PUF domain R5-NSV and in the experiment with PUM1 PUF domain R5-RRH were 0.18 log2 enrichment (interaction score) and 1.47 log2 enrichment (interaction score), respectively.

Regarding “GGCUAGAACUAGUGGAUCCCCCGGCGCCCGGCGGCUCGAGCCCGGGUAAGUGUAAGUAGUCUGCAUGCCGCCGGGCGCCAUGCCUGCAGGUCGACUCUAGAAAACAUG”, the binding signal is 4.3 log2 enrichment (interaction score) in the experiment with PUM1 PUF domain R3-MRY, 3.09 log2 enrichment (interaction score) in the experiment with PUM1 PUF domain R3-QCD, 6.54 log2 enrichment (interaction score) with PUM1 PUF domain R3-APD and 4.83 log2 enrichment (interaction score) with PUM1 PUF domain R3-IWD.

Take “GGCUAGAACUAGUGGAUCCCCCGGCGCCCGGCGGCUCGAGCCCGGGUAAGUGUCAAUAGUCUGCAUGCCGCCGGGCGCCAUGCCUGCAGGUCGACUCUAGAAAACAUG”: the binding signal with PUM1 PUF domain R5-DCR was 2.94 log2 enrichment (interaction score); with PUM1 PUF domain R5-KLE it was 5.37 log2 enrichment (interaction score); with PUM1 PUF domain R5-RRH it was 5.57 log2 enrichment (interaction score).

Consider “GGCUAGAACUAGUGGAUCCCCCGGCGCCCGGCGGCUCGAGCCCGGGUAAGUGUACAUAGUCUGCAUGCCGCCGGGCGCCAUGCCUGCAGGUCGACUCUAGAAAACAUG”, for which the binding signal with PUM1 PUF domain R4-APC is 1.88 log2 enrichment (interaction score).

Consider “GGCUAGAACUAGUGGAUCCCCCGGCGCCCGGCGGCUCGAGCCCGGGUAAGUGUAUAUAGUCUGCAUGCCGCCGGGCGCCAUGCCUGCAGGUCGACUCUAGAAAACAUG”, for which the binding signal with PUM1 PUF domain R4-APC is 3.17 log2 enrichment (interaction score).

For the sequence “GGCUAGAACUAGUGGAUCCCCCGGCGCCCGGCGGCUCGAGCCCGGGUAAGCGUAAAUAGUCUGCAUGCCGCCGGGCGCCAUGCCUGCAGGUCGACUCUAGAAAACAUG”, the binding signal with PUM1 PUF domain R8-SHR was 3.61 log2 enrichment (interaction score); with PUM1 PUF domain R8-RWW, 5.89 log2 enrichment (interaction score); with PUM1 PUF domain R8-QFC, 3.87 log2 enrichment (interaction score).

As for “GGCUAGAACUAGUGGAUCCCCCGGCGCCCGGCGGCUCGAGCCCGGGUAAGUGUAAAUAGUCUGCAUGCCGCCGGGCGCCAUGCCUGCAGGUCGACUCUAGAAAACAUG”, the binding signal is 4.85 log2 enrichment (interaction score) with PUM1 PUF domain R6-CFF; 4.08 log2 enrichment (interaction score) in the experiment with PUM1 PUF domain R8-SHR; 2.11 log2 enrichment (interaction score) with PUM1 PUF domain R2-NFP; 3.34 log2 enrichment (interaction score) with PUM1 PUF domain R5-SRT; 2.24 log2 enrichment (interaction score) with PUM1 PUF domain R6-NYW; 1.96 log2 enrichment (interaction score) in the experiment with PUM1 PUF domain R5-RRH. Moreover, the binding signal with PUM1 PUF domain R3-APD is 4.44 log2 enrichment (interaction score); with PUM1 PUF domain R8-RWW, 4.93 log2 enrichment (interaction score); with PUM1 PUF domain R4-APC, 4.14 log2 enrichment (interaction score).
